In PubChem BioAssay (EPA / NIEHS):
Results filed as inconclusive are left out. Activity calls are given as the source filed them. How the source made its calls: active means hit-call score of the fitted dose curve at least 0.9, where 1 is the maximum; inconclusive means response in the unintended direction; inactive means score below 0.9.

Test: ATG_XTT_Cytotoxicity: Cytotoxicity Assessment in the Attagene TRANS-FACTORIAL HepG2 Assay (AID 2283584)
Description: ATG_XTT_Cytotoxicity is a cell-based, single-readout assay that uses HepG2, a human liver cell line, with measurements taken at 24 hours after chemical dosing in a 24-well plate.ATG_XTT_Cytotoxicity is one of one assay component(s) measured or calculated from the ATG_XTT_Cytotoxicity assay. It is designed to make measurements of cell number, a form of viability reporter, as detected with […] signals by XTT cytotoxicity assay technology.Data from the assay component ATG_XTT_Cytotoxicity was analyzed into 1 assay endpoint. This assay endpoint, ATG_XTT_Cytotoxicity, was analyzed in the positive analysis fitting direction relative to DMSO as the negative control and baseline of activity. Using a type of viability reporter, loss-of-signal activity can be used to understand changes in the viability. Furthermore, this assay endpoint can be referred to as a primary readout, because the performed assay has only produced 1 assay endpoint. To generalize the intended target to other relatable targets, this assay endpoint is annotated to the cell cycle intended target family, where the subfamily is cytotoxicity.
Human liver HepG2 cells are transiently transfected with multiple reporter transcription units (MRTUs) in 6-well plates using FuGene 6 reagent (Roche; 3 ml FuGene/1 mg DNA). The MRTU constructs are regulated by a cis-regulating element (promoter). […] A major difference between the CIS and TRANS system is that in CIS activities of endogenous TFs are measured, whereas the TRANS assay evaluates changes in activities of exogenous, chimeric NR-Gal4 proteins. […] At the end of 24 hour incubation, total RNA was isolated using TriZol reagent (Invitrogen). The isolated RNA is then reverse-transcribed using oligo(dT) primer and Mo-MLV reverse transcriptase (Invitrogen) with DNAse I (Ambion) treatment for 30 min. The one-tenth of the produced cDNA was amplified by PCR using Taq DNA polymerase (Invitrogen) and two reporter sequence-specific primers. The PCR products were fluorescently labeled by primer extension with 6-arboxyfluorescein (6-FAM) 5'-labeled reporter sequence-specific primer (2 min at 95 C, 20 s at 68 C and 10 min at 72 C) and these products were digested with 5U of HpaI (New England Biolabs) for 2h at 37 C. The fragments were purified using Qiaquick PCR columns (Qiagen), analyzed on an ABI 3130xL genetic analyzer (Applied Biosystems) with peak positions identified by using a set of X-rhodamine (ROX)-labeled MapMarker1000 molecular weight standards (BioVentures). The raw capillary electrophoresis data was processed using Attagraph software (Attagene).
For `Cc1ccccc1S(=O)(=O)O`, the outcome was “inactive”. For `OCCOCCOCCOCCOCCO`, the outcome was “inactive”. For `O=C(CC(C(=O)OC1CCCCC1)S(=O)(=O)O)OC1CCCCC1` (stereo not given), the outcome was “inactive”. With `C=CCOCC(CC)(CO)COCC=C` the outcome was “inactive”. In the case of `OCCN(CCO)c1cccc(Cl)c1`, the outcome is reported as “inactive”. In the case of `C=CC(C)(CCC=C(C)C)OC(=O)c1ccccc1` (stereo not given), the outcome is reported as “inactive”. For `COC(=O)/C=C\C(=O)OC`, the outcome was “inactive”. With `CC[N+](CC)(CC(=O)Nc1c(C)cccc1C)Cc1ccccc1` the outcome was “inactive”. For `CCC(C)NC(N)=O` (stereo not given), the outcome was “inactive”. For `O=C(O)c1cc(Cl)cc(Cl)c1O`, the outcome was “inactive”. With `C[C@H]1C[C@H]2[C@@H]3CCC4=CC(=O)C=C[C@]4(C)[C@@]3(F)[C@@H](O)C[C@]2(C)[C@@]1(O)C(=O)CO` the outcome was “inactive”. For `Cc1ccnc(N)c1`, the outcome was “inactive”. With `O=C(c1ccccc1)c1ccccc1O` the outcome was “inactive”. For `CCC(=O)OCc1ccc(OC)cc1`, the outcome was “inactive”. With `O=C1NC(=O)[C@@H]2CC=CC[C@H]12` the outcome was “inactive”. For `CN(C)c1ccc(C(c2ccccc2)c2ccc(N(C)C)cc2)cc1`, the outcome was “inactive”. For `CC(=O)CCc1ccccc1`, the outcome was “inactive”. In the case of `Clc1ccc(Sc2cc(Cl)c(Cl)cc2Cl)cc1`, the outcome is reported as “inactive”. In the case of `c1cc(N(CC2CO2)CC2CO2)ccc1Cc1ccc(N(CC2CO2)CC2CO2)cc1` (stereo not given), the outcome is reported as “inactive”. For `O=[N+]([O-])c1ccccc1C(F)(F)F`, the outcome was “inactive”. For `CNC(=C[N+](=O)[O-])NCCSCc1csc(CN(C)C)n1`, the outcome was “inactive”. With `c1ccc2c(c1)Oc1ccccc1S2` the outcome was “inactive”. In the case of `O=C(O)/C=C/C(=O)O`, the outcome is reported as “inactive”. In the case of `Cc1cc(-n2nc3ccc(Cl)cc3n2)c(O)c(C(C)(C)C)c1`, the outcome is reported as “inactive”. With `[O-][n+]1ccc(Cl)cc1` the outcome was “inactive”. In the case of `N#CCN(CC#N)CCN(CC#N)CC#N`, the outcome is reported as “inactive”. With `CCCC[N+]1(C)CCCC1` the outcome was “inactive”. With `CCc1cc(C(N)=S)ccn1` the outcome was “inactive”. For `CO[Si](CCCNCCN)(OC)OC`, the outcome was “inactive”. For `CC/C=C\CCO`, the outcome was “inactive”. With `C=C(C)C(=O)OCCCCCC` the outcome was “inactive”. With `COc1ccccc1OCC(O)CO` (stereo not given) the outcome was “inactive”. In the case of `CC[N+](CC)(CC(=O)Nc1c(C)cccc1C)Cc1ccccc1` (tested in a mixture with another compound), the outcome is reported as “inactive”. For `Oc1ccc(Cl)cc1C1CCCC1`, the outcome was “inactive”. With `COC(=O)[C@]1(C)CCC[C@@]2(C)[C@H]1CC=C1C=C(C(C)C)CC[C@@H]12` the outcome was “inactive”. With `COc1cccc(OC)c1C(=O)O` the outcome was “inactive”. With `CCCc1c(OCCCCc2nn[nH]n2)ccc(C(C)=O)c1O` the outcome was “inactive”. For `CCC(C)C1N=C(C)C(C)S1` (stereo not given), the outcome was “inactive”. For `CNC[C@H](O)[C@@H](O)[C@H](O)[C@H](O)CO`, the outcome was “inactive”. With `CC(O)(P(=O)(O)O)P(=O)(O)O` the outcome was “inactive”.
